Test results from PubChem BioAssay (NCATS).
Records with an inconclusive call do not appear. The source made the active and inactive calls. Calls come from the whole dose curve; as a rule, active = well fitted cell-killing curve with a large enough effect; inconclusive = small, poorly fitted or top-dose-only effect, or effect the other way; inactive = no such curve, though single readings can be large or run the other way.

Assay: Quantitative High-Throughput drug screen in 47 multiple myeloma cell lines against the NCATS MIPE library collection: XG1_PLB cell viability assay (AID 1919866); note: nearly all actives have a fitted effect of over 35% in size
Details: CellTiter-Glo ATP, 48 h; series mostly up to 45.8 µM
Excerpt: PI: Beverly A. Mock Ph.D.
Laboratory of Cancer Biology and Genetics,
Center for Cancer Research, National Cancer Institute,
National Institute of Health, Bethesda, Maryland
Drug resistance and disease progression are common in multiple myeloma (MM) patients, underscoring the need for new therapeutic combinations. […] We hypothesized that effective combinations would reduce MYC expression and enhance p16 activity. […] These preclinical data identify potentially useful drug combinations for evaluation in drug-resistant MM and reveal potential mechanisms of combined drug sensitivity.
Described herein is the primary MIPE qHTS used to cherrypick compounds. Validated compounds were then further tested for potential synergistic activiy.
[1] Peat TJ, Gaikwad SM, Dubois W, Gyabaah-Kessie N, Zhang S, Gorjifard S, Phyo Z, Andres M, Hughitt VK, Simpson RM, Miller MA, Girvin AT, Taylor A, Williams D, D'Antonio N, Zhang Y, Rajagopalan A, Flietner E, Wilson K, Zhang X, Shinn P, Klumpp-Thomas C, McKnight C, Itkin Z, Chen L, Kazandijian D, Zhang J, Michalowski AM, Simmons JK, Keats J, Thomas CJ, Mock BA. Drug combinations identified by high-throughput screening promote cell cycle transition and upregulate Smad pathways in myeloma. Cancer Lett. 2023 Aug 1;568:216284. doi: 10.1016/j.canlet.2023.216284. Epub 2023 Jun 24. PMID: 37356470; PMCID: PMC10408729.
SEQUENCE No. (e.g., 1, 2, 3, etc.); […] (e.g., Cells, Incubation, Reagent, etc.); VALUE and DESCRIPTION.
1; Cells; 5 uL; white, solid bottom 1536-well Greiner assay plate.
2; Compounds; 23 nL; Kalypsis pin tool (Wako USA) equipped with a 1536-well pin head to transfer to the assay plates.
3; Incubation; 48 hours; 37C incubation.
4; Reagent;5uL; CellTiter Glo (Promega).
5; Detector; 425V; Luminescence; Viewlux PerkinElmer.
NOTES (numbers refer to Sequence numbers above)
1. The cell-based screening methods employed in this study were like those previously published. Briefly, the corresponding myeloma cell lines were screened in 1,536-well plates with 500 cells, 5-uL per well for inhibition of cell viability (assessed by measuring ATP levels with CellTiterGlo).
2. NCATS MIPE 4.0 library of approved and investigational drugs were added using the Kalypsis pin tool. Wells treated with DMSO only for 100% viability and media only for 0% viability were used as controls.
3. The assay plates were covered and incubated for 48 hours in a 37C, 5% CO2 incubator with controlled humidity.
4. After 48 hours, CellTilter-GloTM luminescent substrate mix (Promega) reagent was added to the assay plate and plates we incubated for 5 min at room temperature.
5. Signal was measured as median relative luminescence units on a ViewLux (PerkinElmer) multiplate reader.
[1] Heske CM, Davis MI, Baumgart JT, Wilson K, Gormally MV, Chen L, Zhang X, Ceribelli M, Duveau DY, Guha R, Ferrer M, Arnaldez FI, Ji J, Tran HL, Zhang Y, Mendoza A, Helman LJ, Thomas CJ. Matrix Screen Identifies Synergistic Combination of PARP Inhibitors and Nicotinamide Phosphoribosyltransferase (NAMPT) Inhibitors in Ewing Sarcoma. Clin Cancer Res. 2017 Dec 1;23(23):7301-7311. doi: 10.1158/1078-0432.CCR-17-1121. Epub 2017 Sep 12. PMID: 28899971; PMCID: PMC6636827.
Potency is the fitted concentration of half-maximal effect.

| Compound | Potency |
| --- | --- |
| Cc1cc(Nc2nc(N[C@@H](C)c3ccc(F)cc3)c(C#N)cc2F)n[nH]1 | 0.235 µM (active) |
| CCCCN1CCC(CNC(=O)c2c3n(c4ccccc24)CCCO3)CC1 | 0.743 µM (active) |
| COc1c(OCCCN2CCOCC2)ccc2c3n(c(=NC(=O)c4cnc(N)nc4)nc12)CCN3 | 1.44 µM (active) |
| C[C@@H](Oc1cc(-n2cnc3ccc(CN4CCN(C)CC4)cc32)sc1C(N)=O)c1ccccc1C(F)(F)F | 0.0148 µM (active) |
| Cc1cn2c(-c3cn[nH]c3)cnc2c(Nc2ccc(C(=O)N3CCNCC3)cc2F)n1 | 3.72 µM (active) |
| CC1(C)CCC(c2ccc(Cl)cc2)=C(CN2CCN(c3ccc(C(=O)NS(=O)(=O)c4ccc(N[C@H](CCN5CCOCC5)CSc5ccccc5)c(S(=O)(=O)C(F)(F)F)c4)cc3)CC2)C1 | 16.6 µM (active) |
| Cc1cc(Nc2cc(N3CCN(C)CC3)nc(C=Cc3ccccc3)n2)n[nH]1 | 4.81 µM (active) |
| COCCOc1ccc2c(c1)ncn2-c1ccc2cccc(N3CCC(N)CC3)c2n1 | 0.132 µM (active) |
| CNc1nccc(-c2cccnc2Oc2cc(C(=O)Nc3cccc(C(F)(F)F)c3)ccc2C)n1 | 2.35 µM (active) |
| Cc1cc(CN2CCN(c3c(Br)cnc4nc(-c5ccc(N6CCN(C)CC6)cc5)[nH]c34)CC2)no1 | 2.09 µM (active) |
| COc1c(N2C[C@@H]3CCCN[C@H]3C2)c(F)cc2c(=O)c(C(=O)O)cn(C3CC3)c12 | inactive |
| Cc1ccc(C(=O)Nc2ccc(CN3CCN(C)CC3)c(C(F)(F)F)c2)cc1C#Cc1cnc2cccnn12 | 1.32 µM (active) |
| CNC(=O)c1cc(Oc2ccc(NC(=O)Nc3cc(C(C)(C)C)nn3-c3ccc4ncccc4c3)c(F)c2)ccn1 | 7.43 µM (active) |
| CC[C@@H]1C(=O)N(C)c2cnc(Nc3ccc(C(=O)NC4CCN(C)CC4)cc3OC)nc2N1C1CCCC1 | 0.0083 µM (active) |
| COc1ccc(-c2cc3c(C)nc(N)nc3n(C3CCC(OCCO)CC3)c2=O)cn1 (stereo not given) | 0.0187 µM (active) |
| O=C(C=Cc1cccc(S(=O)(=O)Nc2ccccc2)c1)NO | 2.41 µM (active) |
| CC(C)Nc1cc(C(F)(F)F)cc2nc(NC(=O)c3cccnc3)nn12 | inactive |
| Cc1cc(Nc2cc(NC(=O)c3c(Cl)cccc3Cl)ccn2)nc(N)n1 | 1.18 µM (active) |
| COc1cc2ncnc(Nc3ccc(F)c(Cl)c3)c2cc1NC(=O)C=CCN1CCCCC1 | 4.18 µM (active) |
| Nc1ncnc2c1c(-c1cccc(OCc3ccccc3)c1)cn2C1CC(CN2CCCC2)C1 (stereo not given) | 8.33 µM (active) |

| Compound | Potency |
| --- | --- |
| Cc1cn(-c2cc(NC(=O)c3ccc(C)c(Nc4nccc(-c5cccnc5)n4)c3)cc(C(F)(F)F)c2)cn1 | inactive |
| COc1cc2c(Oc3ccc4[nH]c(C)cc4c3F)ncnc2cc1OCCCN1CCCC1 | 3.32 µM (active) |
| COC(=O)C[C@](O)(CCCC(C)(C)O)C(=O)O[C@@H]1C(OC)=C[C@]23CCCN2CCc2cc4c(cc2[C@H]13)OCO4 | inactive |
| CCn1cc(-c2ccnc3[nH]c(-c4cccc(CN(C)C)c4)cc23)c(-c2ccc(NC(=O)N(C)C)cc2)n1 | 1.18 µM (active) |
| CC=CC1=C(C(=O)O)N2C(=O)[C@H](NC(=O)[C@H](N)c3ccc(O)cc3)[C@@H]2SC1 | inactive |
| CC(=O)Nc1nc(C)c(-c2ccc(Cl)c(S(=O)(=O)NCCO)c2)s1 | 1.66 µM (active) |
| CC1COC2(CCN(c3nc(=O)c4cc(C(F)(F)F)cc([N+](=O)[O-])c4s3)CC2)O1 (stereo not given) | inactive |
| COc1ccc(F)c(F)c1C(=O)c1cnc(NC2CCN(S(C)(=O)=O)CC2)nc1N | 1.66 µM (active) |
| Nc1nc(Nc2ccc(S(N)(=O)=O)cc2)nn1C(=O)c1c(F)cccc1F | 2.35 µM (active) |
| NC(=O)c1c(OCc2c(F)cc(Br)cc2F)nsc1NC(=O)NCCCCN1CCCC1 | 8.33 µM (active) |
| O=C(Nc1nc2cccc(-c3ccc(CN4CCS(=O)(=O)CC4)cc3)n2n1)C1CC1 | 14.8 µM (active) |
| NCC(=O)Nc1ccc(-n2nc(C(F)(F)F)cc2-c2ccc3c(ccc4ccccc43)c2)cc1 | 16.6 µM (active) |
| Cc1cnc(Nc2ccc(F)cc2Cl)nc1-c1c[nH]c(C(=O)N[C@H](CO)c2cccc(Cl)c2)c1 | 13.2 µM (active) |
| C[C@]12CC[C@H](O)CC1=CCC1C2CC[C@]2(C)C(n3cnc4ccccc43)=CCC12 (stereo not given in full) | inactive |
| Cc1cc(C(=O)N2CCN(c3cccc(Cl)c3)CC2)n(-c2ccccc2)n1 | 0.0935 µM (active) |
| CC(C)c1nn(-c2c(Cl)cccc2Cl)c2nc(Cc3ccc(OCCO)cc3)[nH]c(=O)c12 | 0.187 µM (active) |
| CC(C)[C@H](C(=O)Nc1ccc(C(=O)NO)cc1)c1ccccc1 | 0.833 µM (active) |
| Clc1ccc2ncc(-c3cccc(NC4CNC4)n3)n2c1 | 14.8 µM (active) |
| CC[C@@H]1C(=O)N(C)c2cnc(Nc3ccc(C(=O)NC4CCC(N5CCN(CC6CC6)CC5)CC4)cc3OC)nc2N1C(C)C (stereo not given in full) | 0.0187 µM (active) |
| CC(C)(C)NC(=O)[C@H]1CN(Cc2cccnc2)CCN1C[C@@H](O)C[C@@H](Cc1ccccc1)C(=O)N[C@H]1c2ccccc2C[C@H]1O | 2.96 µM (active) |
